Hits are enriched below; roughly 3.1% of the tested compounds scored in any of these assays.
Vif-A3G inh = Vif-A3G binding inhibition; HeLa A3G-eYFP + Vif (tagged APOBEC3G with the HIV-1 protein that degrades it), YFP fluorescence, overnight; 0.076% of 410,000 active; Potency, µM (top dose mostly 46.1 µM), for the others: at the top dose activity, negative = active, hits mostly inhibitors; Q9HC16; also: potency is read from the fitted curve at half-maximal effect; % is scaled to controls: 0 for no effect and ±100 for the full control effect; nearly all actives have a fitted effect of over 60% in size
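Read-out is eYFP fluorescence (Ex 488/Em 500-530) from Vif-expressing HeLa A3G-eYFP cells; more signal means A3G escaped Vif-mediated degradation. Cells plated overnight, compound pinned in, incubated overnight at 37 deg C.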
Vif-A3F inh = blocks the Vif interaction with APOBEC3F | HeLa A3F-eYFP + Vif (tagged APOBEC3F with the HIV-1 protein that degrades it), YFP fluorescence increase | Potency, µM (highest dose often 46.1 µM), for the others: top-dose activity, negative = active | 0.2% of 390,000 active | AID 602313; also: potency is read from the fitted curve at half-maximal effect; % of control where 0% means no effect; nearly all actives have a fitted effect of over 65% in size
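Fluorescence increase (Ex 488/Em 500-530) after overnight compound treatment at 37 deg C flags inhibition of Vif-driven A3F-eYFP loss in stable HeLa A3F-eYFP/Vif cells seeded overnight beforehand.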
PLK1 PBD block = inhibitors of human PLK1 polo-box domain binding; Plk1 PBD binding of FITC phosphopeptide, fluorescence polarization; 2.8% of 360,000 active; AID 720504; Potency, µM, for the others: max response, negative = inhibition, usual class: inhibitors; P53350; also: potency is read from the fitted curve at half-maximal effect; series mostly up to about 57 µM; % is scaled to controls: 0 for no effect and ±100 for the full control effect; nearly all actives have a fitted effect of over 65% in size
VDR inh = blocks the human vitamin D receptor | VDR-SRC2-3 peptide fluorescence polarization, 2 h | Potency, µM, for the others: max response, negative = inhibition, hits mostly inhibitors | 0.93% of 400,000 active | AID 504847; also: potency is read from the fitted curve at half-maximal effect; % is scaled to controls: 0 for no effect and ±100 for the full control effect
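Measured by FP: displacement of SRC2-3 coactivator peptide from VDR by library compounds, following a two-hour ambient incubation.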
TSHR antagonist = blocks TSH signaling through the human TSH receptor; TSHR-expressing cells, TSH-stimulated cAMP HTRF, 2 h; stronger effect = lower value; AID 504810; activity change, negative = inhibition, % at 11.5 µM; P16473; 0.2% of 330,000 active;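 active = activity change below a set negative limit, meaning inhibition stronger than a set level, cut at about -70% in these data; inconclusive = activity change between two set negative limits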; also: % is scaled to controls: 0 for no effect and ±100 for the full control effect
Target sequence (P16473 whole entry, looked up): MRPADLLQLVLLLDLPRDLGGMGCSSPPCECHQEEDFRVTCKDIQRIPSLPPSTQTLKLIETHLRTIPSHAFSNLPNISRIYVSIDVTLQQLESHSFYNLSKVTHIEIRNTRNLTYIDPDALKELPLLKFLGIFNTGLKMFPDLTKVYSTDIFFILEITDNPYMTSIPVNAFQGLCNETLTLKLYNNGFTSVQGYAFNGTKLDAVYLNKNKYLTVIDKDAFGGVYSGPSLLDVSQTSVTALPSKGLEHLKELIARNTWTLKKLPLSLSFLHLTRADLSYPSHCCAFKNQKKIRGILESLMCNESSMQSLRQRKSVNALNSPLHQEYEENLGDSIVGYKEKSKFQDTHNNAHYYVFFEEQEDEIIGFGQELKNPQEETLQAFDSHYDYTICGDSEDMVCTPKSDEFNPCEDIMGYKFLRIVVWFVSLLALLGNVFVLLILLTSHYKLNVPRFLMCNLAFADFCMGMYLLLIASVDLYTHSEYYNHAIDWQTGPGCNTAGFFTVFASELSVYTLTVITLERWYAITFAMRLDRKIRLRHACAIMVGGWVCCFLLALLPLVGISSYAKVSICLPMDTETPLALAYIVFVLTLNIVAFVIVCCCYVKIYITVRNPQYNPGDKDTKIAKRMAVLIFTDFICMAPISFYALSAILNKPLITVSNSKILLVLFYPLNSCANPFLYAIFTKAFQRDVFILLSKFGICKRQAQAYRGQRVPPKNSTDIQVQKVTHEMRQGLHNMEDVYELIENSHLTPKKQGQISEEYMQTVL
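Antagonism was scored as loss of TSH-driven cAMP in TSHR cells, stimulated with 4nM TSH (EC80) for 2 hours at 37 deg C and detected by homogeneous HTRF competition immunoassay.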
Starred values were filed as active, the others as inactive. Unless noted, calls follow the shape of the dose curve; as a rule, active = well fitted curve in the direction sought with a large enough effect; inconclusive = small, poorly fitted or top-dose-only effect, or another doubt; inactive = no such curve, though single readings can be large; an effect the other way counts as inactive or inconclusive.

CC(=O)n1cc(C(C[N+](=O)[O-])SCCN)c2ccccc21 (configuration not stated) was read as Vif-A3G inh inconclusive, Vif-A3F inh -1%, PLK1 PBD block 5.3µM*, VDR inh 22µM* and TSHR antagonist -2.
`Cc1noc(C)c1CSCC(=O)Nc1cc(Cl)ccc1N1CCOCC1` gave Vif-A3G inh -6%, Vif-A3F inh -6%, PLK1 PBD block 0%, VDR inh -1% and TSHR antagonist 7.
O=C(C[n+]1ccccc1)c1cccc([N+](=O)[O-])c1 was read as Vif-A3G inh -2%.
For O=C(Nc1ccc(-c2nc3ccccc3[nH]2)cc1)c1ccccc1NS(=O)(=O)c1ccc(F)cc1 the results were Vif-A3G inh -22%, Vif-A3F inh -2%, PLK1 PBD block 27µM*, VDR inh 11% and TSHR antagonist -27.
Screening CC(=O)n1nnc2ccccc21 returned Vif-A3G inh 3% and VDR inh -7%.
`O=[N+]([O-])c1ccc(N=Nc2c(Cl)cc(O)cc2Cl)cc1` gave Vif-A3G inh inconclusive, Vif-A3F inh 2%, PLK1 PBD block inconclusive, VDR inh -22% and TSHR antagonist -91*.
Screening CC1(C)SC2[C@@H](N=CN3CCCCCC3)C(=O)N2[C@H]1C(=O)O (some centres not stated) returned VDR inh -9%.
Screening C=CCn1c(SCC(=O)NCc2ccco2)nnc1-c1cccc(N(C)C)c1 returned Vif-A3G inh 2%.
Screening Cc1ccnc(NC(=O)CCC(=O)N(CC(=O)NCc2ccccc2)c2ccc3c(c2)OCO3)c1 returned Vif-A3G inh -6%, Vif-A3F inh 2%, PLK1 PBD block 3µM*, VDR inh -4% and TSHR antagonist 20.
Screening O=C(NC(=S)N1CCOCC1)C12CC3CCC(CC(C3)C1)C2 returned Vif-A3G inh -2%, Vif-A3F inh -16%, PLK1 PBD block -1%, VDR inh -9% and TSHR antagonist 2.
Cc1nc2cnc(Oc3ccccc3)nc2n(C2CC2)c1=O was read as VDR inh -16%.
For C=CCN1C(=O)/C(=C2/Sc3ccc(OC)cc3N2C)SC1=Nc1ccccc1 the results were Vif-A3G inh -5%, Vif-A3F inh -18%, PLK1 PBD block -1%, VDR inh -5% and TSHR antagonist -8.
CCOC(=O)CNC(=O)CCc1nnc2ccc(N3CCC(C)CC3)nn12 was read as Vif-A3G inh -1%, Vif-A3F inh 9%, PLK1 PBD block 24µM*, VDR inh inconclusive and TSHR antagonist 7.
Screening Nc1c(Cl)cc(/C=C2\C=Cc3ccccc32)cc1Cl returned Vif-A3G inh -14%.
Cc1ccc(S(=O)(=O)/N=C2/C=C(Sc3ncn[nH]3)C(=O)c3ccccc32)cc1 was read as Vif-A3G inh inconclusive, Vif-A3F inh inconclusive, PLK1 PBD block 0.75µM*, VDR inh 10µM* and TSHR antagonist -27.
CCCSc1nnc(CSc2nc(C)cc(C)n2)n1C was read as Vif-A3G inh 1%, Vif-A3F inh -11%, PLK1 PBD block 21µM*, VDR inh -25% and TSHR antagonist -3.
COc1cc(OC)c(/C=C/c2cc3c4ccccc4ccc3[n+](C)c2)c(OC)c1 was read as Vif-A3G inh 1%.
For O=C1c2ccccc2C(=O)N1Nc1ccccc1 the results were Vif-A3G inh 1%, Vif-A3F inh -3%, PLK1 PBD block -17%, VDR inh -9% and TSHR antagonist 18.
`CC(C)CS(=O)(=O)C1=NSC2=NC(=O)/C(=C\c3ccc(OC(=O)c4ccco4)cc3)C(=N)N21` gave Vif-A3G inh -13%, Vif-A3F inh -2%, PLK1 PBD block 24µM*, VDR inh inconclusive and TSHR antagonist -9.
O=S(=O)(NCC(c1ccccc1)N1CCC(O)CC1)c1ccc(Cl)cc1 (configuration not stated) was read as Vif-A3G inh 0%, Vif-A3F inh 0%, PLK1 PBD block 21µM*, VDR inh -25% and TSHR antagonist 13.
`Cc1[nH]c2ccccc2c1C(=O)CNc1ccc(Br)cc1` gave Vif-A3G inh -21%.
COCCN(CCOC)Cc1c(O)ccc2c1O/C(=C\c1ccc(C)o1)C2=O was read as Vif-A3G inh -1%, Vif-A3F inh 25µM*, PLK1 PBD block 7%, VDR inh -5% and TSHR antagonist -1.
O=C1/C(=C/c2ccc(O)cc2)COc2ccccc21 was read as Vif-A3G inh -9%, Vif-A3F inh inconclusive, PLK1 PBD block -4%, VDR inh inconclusive and TSHR antagonist 19.
`N#Cc1nc(Cc2ccccc2)oc1NCc1cccnc1` gave Vif-A3G inh 1%, Vif-A3F inh -19%, PLK1 PBD block -1%, VDR inh -8% and TSHR antagonist -5.
For CCCCC(=O)O[C@]1(C(=O)CO)[C@H](C)C[C@H]2[C@@H]3CCC4=CC(=O)C=C[C@]4(C)[C@@]3(F)[C@@H](O)C[C@@]21C the results were VDR inh 2%.
COc1ccc(CCNc2ncnc3c2cnn3-c2cc(Cl)ccc2C)cc1 was read as Vif-A3G inh -12%, Vif-A3F inh 0% and VDR inh 10%.
Screening CCOC(=O)C1CCN(C(=O)Nc2ccc3nc(-c4ccco4)c(-c4ccco4)nc3c2)CC1 returned Vif-A3G inh -10%, PLK1 PBD block 12µM*, VDR inh inconclusive and TSHR antagonist 2.
`COc1ccc(C(=O)c2cn(Cc3ccc(F)cc3)c3ccc(C)cc3c2=O)cc1` gave Vif-A3G inh -6%, Vif-A3F inh 1% and VDR inh 2%.
OCCC1CN(Cc2ccccc2O)CCN1CCCc1ccccc1 (configuration not stated) was read as Vif-A3G inh -5%, Vif-A3F inh -3%, PLK1 PBD block -6%, VDR inh 0% and TSHR antagonist -1.
Screening COC(=O)/C=C/c1cc(F)ccc1S(=O)(=O)Nc1ccccc1 returned Vif-A3G inh 0%.
`O=C(Nc1ccc(Cl)cc1)[C@@H]1[C@@H]2C(=O)N(c3ccc(Cl)cc3)C(=O)[C@@H]2[C@H]2C=CC=NN21` gave Vif-A3G inh -2%, Vif-A3F inh -10%, PLK1 PBD block 24µM*, VDR inh inconclusive and TSHR antagonist 8.
COc1cc(C)c(C(=O)Oc2cc(C)c(C(=O)O)c(O)c2C)c(OC)c1C was read as Vif-A3G inh -17%, Vif-A3F inh 6%, PLK1 PBD block 38µM*, VDR inh inconclusive and TSHR antagonist -7.
For O=C(COC(=O)c1ccc(S(=O)(=O)N2CCCC2)cc1)Nc1ccc(N2CCOCC2)cc1 the results were Vif-A3G inh -1%, Vif-A3F inh 1%, PLK1 PBD block 9.5µM*, VDR inh inconclusive and TSHR antagonist 4.
